# Measured values from ChEMBL document CHEMBL2218924, “A broad activity screen in support of a chemogenomic map for kinase signalling research and drug discovery” (Biochem J, 2013).
# How the values were obtained:
# [1] = target: T1, Serine/threonine-protein kinase Sgk3 (Homo sapiens) (UniProt Q96BR1); conditions: at 1 µM
# T1 sequence (whole entry): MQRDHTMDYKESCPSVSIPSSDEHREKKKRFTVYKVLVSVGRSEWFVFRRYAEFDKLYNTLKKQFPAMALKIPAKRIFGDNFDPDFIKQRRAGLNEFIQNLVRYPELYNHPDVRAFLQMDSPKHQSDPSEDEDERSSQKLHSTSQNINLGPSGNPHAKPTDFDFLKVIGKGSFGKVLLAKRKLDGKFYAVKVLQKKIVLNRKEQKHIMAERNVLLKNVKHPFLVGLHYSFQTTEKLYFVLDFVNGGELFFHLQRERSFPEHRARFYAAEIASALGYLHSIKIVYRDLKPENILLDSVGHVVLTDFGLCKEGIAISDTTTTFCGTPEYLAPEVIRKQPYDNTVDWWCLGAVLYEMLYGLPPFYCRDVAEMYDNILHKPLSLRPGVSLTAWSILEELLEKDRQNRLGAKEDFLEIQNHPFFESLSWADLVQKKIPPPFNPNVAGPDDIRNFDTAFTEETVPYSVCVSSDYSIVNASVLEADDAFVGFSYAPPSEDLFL
# [2] = target: T2, Serine/threonine-protein kinase Sgk2 (Homo sapiens) (UniProt Q9HBY8); conditions: at 1 µM
# T2 sequence (whole entry): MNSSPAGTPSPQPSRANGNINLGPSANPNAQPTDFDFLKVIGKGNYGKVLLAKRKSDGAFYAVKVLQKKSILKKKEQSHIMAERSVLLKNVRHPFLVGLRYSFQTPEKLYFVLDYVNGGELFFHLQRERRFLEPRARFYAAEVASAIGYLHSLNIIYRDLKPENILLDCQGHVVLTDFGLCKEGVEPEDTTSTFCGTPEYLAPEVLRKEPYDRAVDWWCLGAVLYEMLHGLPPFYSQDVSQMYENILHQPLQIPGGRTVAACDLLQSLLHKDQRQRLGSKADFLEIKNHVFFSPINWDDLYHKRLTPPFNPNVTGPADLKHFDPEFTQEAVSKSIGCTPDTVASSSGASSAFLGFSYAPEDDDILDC
# [3] = target: T2, Serine/threonine-protein kinase Sgk2 (Homo sapiens); conditions: at 10 µM
# [4] = target: T1, Serine/threonine-protein kinase Sgk3 (Homo sapiens); conditions: at 10 µM
# [5] = target: Serine/threonine-protein kinase SIK1 (Homo sapiens) (UniProt P57059); conditions: at 1 µM
# [6] = target: Serine/threonine-protein kinase SIK1 (Homo sapiens) (UniProt P57059); conditions: at 10 µM
# [7] = target: SRSF protein kinase 1 (Homo sapiens) (UniProt Q96SB4); conditions: at 1 µM
# [8] = target: SRSF protein kinase 1 (Homo sapiens) (UniProt Q96SB4); conditions: at 10 µM
# [9] = target: Tyrosine-protein kinase SYK (Homo sapiens) (UniProt P43405); conditions: at 1 µM
# [10] = target: Tyrosine-protein kinase SYK (Homo sapiens) (UniProt P43405); conditions: at 10 µM
# [11] = target: T3, Mitogen-activated protein kinase kinase kinase 7 (Homo sapiens) (UniProt O43318); conditions: at 1 µM
# T3 sequence (whole entry): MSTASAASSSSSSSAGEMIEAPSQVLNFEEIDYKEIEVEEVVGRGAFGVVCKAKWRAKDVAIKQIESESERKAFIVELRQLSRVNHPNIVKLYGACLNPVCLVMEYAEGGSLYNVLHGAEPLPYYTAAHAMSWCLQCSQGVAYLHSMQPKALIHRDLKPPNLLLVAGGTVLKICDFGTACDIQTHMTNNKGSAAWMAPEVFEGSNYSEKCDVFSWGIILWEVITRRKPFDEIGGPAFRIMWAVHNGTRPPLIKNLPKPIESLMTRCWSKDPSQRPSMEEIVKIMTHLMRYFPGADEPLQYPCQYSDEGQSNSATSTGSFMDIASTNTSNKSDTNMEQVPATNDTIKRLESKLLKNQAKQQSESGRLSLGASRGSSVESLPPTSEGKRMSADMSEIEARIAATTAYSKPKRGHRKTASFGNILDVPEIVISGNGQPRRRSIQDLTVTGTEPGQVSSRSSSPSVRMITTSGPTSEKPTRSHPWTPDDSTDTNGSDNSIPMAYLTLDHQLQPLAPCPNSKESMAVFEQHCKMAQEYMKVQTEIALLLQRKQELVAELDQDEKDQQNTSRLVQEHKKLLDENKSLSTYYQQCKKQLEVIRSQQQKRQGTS
# [12] = target: T3, Mitogen-activated protein kinase kinase kinase 7 (Homo sapiens); conditions: at 10 µM
# [13] = target: T4, Serine/threonine-protein kinase TAO1 (Homo sapiens) (UniProt Q7L7X3); conditions: at 1 µM
# T4 sequence (whole entry): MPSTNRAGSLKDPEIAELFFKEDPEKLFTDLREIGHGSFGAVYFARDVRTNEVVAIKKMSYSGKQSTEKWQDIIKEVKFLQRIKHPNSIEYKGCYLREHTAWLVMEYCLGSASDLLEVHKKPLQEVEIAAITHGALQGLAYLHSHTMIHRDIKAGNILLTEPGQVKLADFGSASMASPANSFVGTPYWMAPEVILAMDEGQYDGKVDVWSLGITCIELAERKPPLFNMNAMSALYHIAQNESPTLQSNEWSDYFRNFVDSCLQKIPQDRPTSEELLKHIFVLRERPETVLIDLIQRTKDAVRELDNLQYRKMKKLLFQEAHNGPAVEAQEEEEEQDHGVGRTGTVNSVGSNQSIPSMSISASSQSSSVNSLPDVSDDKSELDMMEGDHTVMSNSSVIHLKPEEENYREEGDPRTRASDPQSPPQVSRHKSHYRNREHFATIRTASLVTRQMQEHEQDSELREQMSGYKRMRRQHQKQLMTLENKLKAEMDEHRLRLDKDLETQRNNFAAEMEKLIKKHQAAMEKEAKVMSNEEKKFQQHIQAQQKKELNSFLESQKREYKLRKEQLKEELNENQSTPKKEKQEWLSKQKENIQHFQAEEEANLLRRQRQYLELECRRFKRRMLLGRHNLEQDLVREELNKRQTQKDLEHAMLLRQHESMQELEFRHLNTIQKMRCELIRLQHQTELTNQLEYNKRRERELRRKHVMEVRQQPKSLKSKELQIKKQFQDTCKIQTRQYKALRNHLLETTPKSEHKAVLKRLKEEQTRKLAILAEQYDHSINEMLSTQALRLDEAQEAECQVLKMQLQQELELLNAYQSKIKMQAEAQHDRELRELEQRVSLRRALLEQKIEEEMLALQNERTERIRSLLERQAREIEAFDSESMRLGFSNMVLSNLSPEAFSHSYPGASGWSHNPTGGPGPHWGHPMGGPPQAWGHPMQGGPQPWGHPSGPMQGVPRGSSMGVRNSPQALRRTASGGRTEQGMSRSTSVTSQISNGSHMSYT
# [14] = target: T4, Serine/threonine-protein kinase TAO1 (Homo sapiens); conditions: at 10 µM
# [15] = target: Serine/threonine-protein kinase 33 (Homo sapiens) (UniProt Q9BYT3); conditions: at 10 µM
# [16] = target: SRSF protein kinase 2 (Homo sapiens) (UniProt P78362); conditions: at 1 µM
# [17] = target: SRSF protein kinase 2 (Homo sapiens) (UniProt P78362); conditions: at 10 µM
# [18] = target: Serine/threonine-protein kinase 33 (Homo sapiens) (UniProt Q9BYT3); conditions: at 1 µM
# [19] = target: Serine/threonine-protein kinase PLK2 (Homo sapiens) (UniProt Q9NYY3); conditions: at 10 µM
# Sequence of Serine/threonine-protein kinase PLK2 (Homo sapiens) (Q9NYY3 whole entry, looked up): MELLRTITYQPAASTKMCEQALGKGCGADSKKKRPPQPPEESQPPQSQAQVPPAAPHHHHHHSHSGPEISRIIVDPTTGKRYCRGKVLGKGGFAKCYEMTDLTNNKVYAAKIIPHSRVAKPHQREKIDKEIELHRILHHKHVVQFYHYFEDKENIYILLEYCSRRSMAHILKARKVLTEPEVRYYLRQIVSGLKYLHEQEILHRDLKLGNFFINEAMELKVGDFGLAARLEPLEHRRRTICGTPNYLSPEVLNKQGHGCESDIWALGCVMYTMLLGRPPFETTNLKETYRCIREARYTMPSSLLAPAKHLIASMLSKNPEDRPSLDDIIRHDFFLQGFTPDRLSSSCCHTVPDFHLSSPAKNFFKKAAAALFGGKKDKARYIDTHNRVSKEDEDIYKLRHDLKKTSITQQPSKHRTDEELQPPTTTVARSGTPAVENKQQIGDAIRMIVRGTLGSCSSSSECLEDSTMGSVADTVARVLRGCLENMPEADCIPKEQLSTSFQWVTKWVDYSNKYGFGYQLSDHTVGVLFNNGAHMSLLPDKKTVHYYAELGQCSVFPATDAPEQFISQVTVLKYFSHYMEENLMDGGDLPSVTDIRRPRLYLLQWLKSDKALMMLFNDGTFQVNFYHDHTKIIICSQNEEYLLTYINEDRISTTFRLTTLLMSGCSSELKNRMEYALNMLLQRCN
# Sequence of Serine/threonine-protein kinase 33 (Homo sapiens) (Q9BYT3 whole entry, looked up): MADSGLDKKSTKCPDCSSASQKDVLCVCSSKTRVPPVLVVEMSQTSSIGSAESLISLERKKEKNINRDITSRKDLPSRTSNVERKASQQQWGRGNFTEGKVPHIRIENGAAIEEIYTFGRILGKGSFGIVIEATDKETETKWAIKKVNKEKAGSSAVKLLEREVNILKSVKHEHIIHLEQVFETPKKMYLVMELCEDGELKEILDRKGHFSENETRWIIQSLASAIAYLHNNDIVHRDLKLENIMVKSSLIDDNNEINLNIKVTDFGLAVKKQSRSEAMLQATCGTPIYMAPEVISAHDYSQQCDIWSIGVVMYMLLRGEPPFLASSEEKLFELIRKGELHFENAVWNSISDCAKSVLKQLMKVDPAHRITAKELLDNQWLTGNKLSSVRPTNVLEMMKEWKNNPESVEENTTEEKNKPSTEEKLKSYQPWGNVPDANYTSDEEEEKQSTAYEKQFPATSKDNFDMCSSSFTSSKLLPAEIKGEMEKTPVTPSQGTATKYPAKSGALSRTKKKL
# Sequence of SRSF protein kinase 2 (Homo sapiens) (P78362 whole entry, looked up): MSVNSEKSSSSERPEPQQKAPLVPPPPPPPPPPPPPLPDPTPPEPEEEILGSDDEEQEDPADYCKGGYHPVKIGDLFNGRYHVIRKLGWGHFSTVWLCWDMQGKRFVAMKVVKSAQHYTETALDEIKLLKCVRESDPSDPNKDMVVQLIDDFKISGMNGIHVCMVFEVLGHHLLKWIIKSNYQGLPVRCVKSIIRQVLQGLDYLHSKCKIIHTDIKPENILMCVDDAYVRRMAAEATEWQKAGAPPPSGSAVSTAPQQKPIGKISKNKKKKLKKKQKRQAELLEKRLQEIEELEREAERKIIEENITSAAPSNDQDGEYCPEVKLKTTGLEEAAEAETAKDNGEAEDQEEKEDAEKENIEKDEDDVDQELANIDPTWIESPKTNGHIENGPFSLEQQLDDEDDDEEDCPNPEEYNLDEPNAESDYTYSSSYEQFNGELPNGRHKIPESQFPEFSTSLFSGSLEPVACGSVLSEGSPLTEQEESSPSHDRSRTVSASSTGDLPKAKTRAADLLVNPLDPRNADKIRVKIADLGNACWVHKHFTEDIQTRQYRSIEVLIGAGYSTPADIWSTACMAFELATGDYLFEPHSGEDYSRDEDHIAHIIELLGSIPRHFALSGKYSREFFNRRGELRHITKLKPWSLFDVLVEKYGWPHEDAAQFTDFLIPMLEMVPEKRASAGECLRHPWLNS
# Sequence of Serine/threonine-protein kinase SIK1 (Homo sapiens) (P57059 whole entry): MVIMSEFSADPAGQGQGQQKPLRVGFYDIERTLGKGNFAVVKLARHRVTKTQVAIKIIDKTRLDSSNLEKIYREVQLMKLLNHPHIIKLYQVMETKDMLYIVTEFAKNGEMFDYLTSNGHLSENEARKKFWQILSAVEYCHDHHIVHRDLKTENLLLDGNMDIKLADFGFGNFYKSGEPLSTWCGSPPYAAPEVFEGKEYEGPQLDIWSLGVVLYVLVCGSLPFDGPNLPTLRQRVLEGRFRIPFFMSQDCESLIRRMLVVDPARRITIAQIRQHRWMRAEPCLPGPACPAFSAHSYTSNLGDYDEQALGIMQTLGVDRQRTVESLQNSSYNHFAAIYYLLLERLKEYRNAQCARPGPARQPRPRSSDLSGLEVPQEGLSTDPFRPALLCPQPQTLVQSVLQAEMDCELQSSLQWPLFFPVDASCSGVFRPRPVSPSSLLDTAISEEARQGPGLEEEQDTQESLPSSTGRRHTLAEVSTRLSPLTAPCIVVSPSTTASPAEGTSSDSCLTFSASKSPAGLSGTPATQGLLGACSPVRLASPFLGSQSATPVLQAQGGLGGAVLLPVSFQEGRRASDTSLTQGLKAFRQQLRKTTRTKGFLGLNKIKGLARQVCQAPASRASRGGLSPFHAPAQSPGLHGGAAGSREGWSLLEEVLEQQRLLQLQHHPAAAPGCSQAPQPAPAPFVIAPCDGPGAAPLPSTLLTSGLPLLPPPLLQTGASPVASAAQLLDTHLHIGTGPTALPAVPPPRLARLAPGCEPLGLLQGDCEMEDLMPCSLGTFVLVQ
# Sequence of SRSF protein kinase 1 (Homo sapiens) (Q96SB4 whole entry): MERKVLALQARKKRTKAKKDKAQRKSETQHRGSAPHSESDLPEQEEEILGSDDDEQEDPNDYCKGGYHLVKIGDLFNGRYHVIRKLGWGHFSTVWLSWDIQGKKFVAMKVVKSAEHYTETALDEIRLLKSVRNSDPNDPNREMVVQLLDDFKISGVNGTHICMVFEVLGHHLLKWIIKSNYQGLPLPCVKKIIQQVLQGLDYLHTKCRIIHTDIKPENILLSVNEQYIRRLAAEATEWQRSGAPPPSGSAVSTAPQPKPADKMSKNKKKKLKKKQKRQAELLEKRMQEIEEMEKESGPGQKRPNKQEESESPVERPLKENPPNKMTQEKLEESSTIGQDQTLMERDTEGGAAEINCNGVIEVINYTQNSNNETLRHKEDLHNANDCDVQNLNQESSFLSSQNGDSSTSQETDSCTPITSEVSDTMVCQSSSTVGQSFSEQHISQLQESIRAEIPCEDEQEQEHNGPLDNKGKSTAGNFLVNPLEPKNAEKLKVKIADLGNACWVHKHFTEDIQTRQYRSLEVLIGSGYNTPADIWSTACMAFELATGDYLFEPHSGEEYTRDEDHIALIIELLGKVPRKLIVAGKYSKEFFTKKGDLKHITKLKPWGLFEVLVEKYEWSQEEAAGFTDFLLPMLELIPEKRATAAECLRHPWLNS
compound,measurement,setting,value
Oc1ccc(Nc2nc(-c3ccc(Cl)cc3)cs2)cc1,residual activity,[1],112%
CO[C@H]1C[C@@H]2CC[C@@H](C)[C@@](O)(O2)C(=O)C(=O)N2CCCC[C@H]2C(=O)O[C@H]([C@H](C)C[C@@H]2CC[C@@H](O)[C@H](OC)C2)CC(=O)[C@H](C)/C=C(\C)[C@@H](O)[C@@H](OC)C(=O)[C@H](C)C[C@H](C)/C=C/C=C/C=C/1C,residual activity,[1],112%
O=C1NC(=O)c2c1c1c3ccccc3n3c1c1c2c2ccccc2n1C1CCC3O1,residual activity,[2],77%
same,residual activity,[3],61%
same,residual activity,[1],98%
same,residual activity,[4],80%
same,residual activity,[5],123%
same,residual activity,[6],74%
same,residual activity,[7],92%
same,residual activity,[8],83%
same,residual activity,[9],90%
same,residual activity,[10],80%
same,residual activity,[11],88%
same,residual activity,[12],89%
same,residual activity,[13],75%
same,residual activity,[14],69%
COc1ccc2c(c1)/C(=C/c1cnc[nH]1)C(=O)N2,residual activity,[3],32%
same,residual activity,[1],100%
same,residual activity,[4],53%
same,residual activity,[5],145%
same,residual activity,[6],48%
same,residual activity,[8],98%
same,residual activity,[15],53%
same,residual activity,[11],75%
same,residual activity,[12],21%
same,residual activity,[13],41%
same,residual activity,[14],7%
CC(C)(C)c1cc(C=C(C#N)C#N)cc(Br)c1O,residual activity,[2],98%
same,residual activity,[3],70%
same,residual activity,[5],103%
same,residual activity,[6],139%
same,residual activity,[7],114%
same,residual activity,[16],105%
same,residual activity,[17],81%
same,residual activity,[18],110%
same,residual activity,[15],108%
same,residual activity,[19],67%
same,residual activity,[9],128%
same,residual activity,[11],104%
same,residual activity,[12],103%
same,residual activity,[13],112%
same,residual activity,[14],70%
NC(=O)c1ccc2[nH]c(-c3ccc(Oc4ccc(Cl)cc4)cc3)nc2c1,residual activity,[1],107%
Cc1ccc(S(=O)(=O)/C=C/C#N)cc1,residual activity,[1],103%
COC(=O)[C@@]1(O)C[C@H]2O[C@]1(C)n1c3ccccc3c3c4c(c5c6ccccc6n2c5c31)C(=O)NC4,residual activity,[2],7%
same,residual activity,[3],1%
same,residual activity,[1],47%
same,residual activity,[4],13%
same,residual activity,[5],0%
same,residual activity,[6],0%
same,residual activity,[7],67%
same,residual activity,[8],14%
same,residual activity,[16],97%
same,residual activity,[17],52%
same,residual activity,[18],7%
same,residual activity,[15],0%
same,residual activity,[19],36%
same,residual activity,[9],1%
same,residual activity,[10],2%
same,residual activity,[11],-1%
same,residual activity,[12],-5%
same,residual activity,[13],5%
same,residual activity,[14],3%
